High-throughput results (PubChem)
Pf apPOL inh = Pf-apPOL DNA polymerase inhibition; inhibition, % at 10 µM; actives 0.25% (n = 210,000); Recombinant Pf-apPOL, molecular beacon fluorescence, 1.5 h
mHTT-CaM PPI inh = inhibitors of human mutant huntingtin-calmodulin interaction | P42858 | AID 1671202 | actives 3.6% (n = 190,000) | AlphaScreen His-mHTT/GST-CaM binding, luminescence | inhibition, % at 15 µM
Hits are given with their value; i = inactive; nt = no result shown; ! = not confirmed by another sample. Only some compounds are listed: those with a hit (about 3.5% of all), similar ones and a draw of the others. Rule as the data show it: active = inhibition above about 50%; inactive = the rest.

SMILES | Pf apPOL inh | mHTT-CaM PPI inh
Cc1ccc(-n2nc3c(c2NC(=O)CC2CCCCC2)CS(=O)C3)cc1 (stereo unspecified) | i | i
Nc1cc(N)cc(Oc2cc(N)cc(N)c2)c1 | nt | 95
O=C1C2CC=CCC2C(=O)N1CNc1cccc(Cl)c1 (stereo unspecified) | i | i
O=C(COc1ncccn1)NCc1cccnc1 | i | i
CC(=O)N1c2ccccc2CCc2ccc([N+](=O)[O-])cc21 | i | i
CC(=O)Nc1ccc(C(=O)Nc2ccccc2C)cc1 | i | i
O=C(NC1CC1)c1ccc(OCC2CCCN2C(=O)Cc2ccc(F)cc2)cc1 (stereo unspecified) | i | i
Cc1nc2c(C(=O)N3CCCCC3)cnn2c(C)c1Cc1ccccc1Br | i | i
Cc1ccc(C(=O)N2CCN(c3nc(CN4CCOCC4)cs3)CC2)cc1C | i | i
CCc1ccc(C2C(C#N)=C(N)N(c3ccc(F)cc3)C3=C2C(=O)CCC3)s1 (stereo unspecified) | i | i
Cc1cc(NC(=O)c2ccc(-n3ccnc3)nn2)no1 | i | 53.6
COc1ccc(NCc2ccc(SC)cc2)cc1OC | i | 80
O=C1N=c2ccc(Br)cc2=C1c1sc(=O)n(-c2ccccc2)c1O | i | i
C/C=C/Cc1c(C)nc2sc(C#N)c(N)c2c1C | i | i
COc1ccc([C@@H]2C[C@H](c3ccccc3)Oc3cc4c(cc32)OCO4)cc1 | i | 60.0!
CC1(O)CCCCCCCCCCC1 | i | nt
O=c1oc2ccc(Cl)cc2n1CNc1ccccc1 | i | i
COC(=O)C1CN(Cc2ccc(F)cc2)CCS(=O)(=O)N1Cc1ccc(C)cc1 (stereo unspecified) | i | 50
COc1ccc(N=Cc2cc3c(cc2[N+](=O)[O-])OCO3)cc1OC | i | i
COc1ccc(-c2nc3cc(C)ccn3c2NC(=O)C2CCCC2)cc1 | i | i
O=C(CSc1nnc(-c2ccco2)c(-c2ccco2)n1)c1ccc(Cl)cc1 | i | 61.0
CCCOc1nccnc1N1CCC(N(C)C(=O)NCc2ccco2)C1 (stereo unspecified) | i | i
Cc1ccccc1OCCn1cc(C=C2C(=O)NC(=O)NC2=O)c2ccccc21 | i | 51
NC(=O)c1cc[n+](CC(=O)N2CCCCCC2)cc1 | i | i
Cc1ccc2c(C(=O)NCc3ccccc3C)cc(NC(=O)C(C)C)cc2n1 | i | 54
SMILES | Pf apPOL inh | mHTT-CaM PPI inh
Cc1ccc(C(=O)Nc2c3c(nn2C(C)(C)C)CSC3)cc1 | i | i
Cc1nn(-c2ccc(C(=O)N3CCN(c4ccccn4)CC3)cc2)c2c1C(=O)CCC2 | i | i
O=C(CN1CCN(c2ccccn2)CC1)Nc1ccc(Cl)c(C(F)(F)F)c1 | i | i
O=C(Nc1cccc(F)c1)C1CCCN(C(=O)c2ccccc2F)C1 (stereo unspecified) | i | i
CC1CCN(c2ncc3c(n2)CCN(Cc2cccc(F)c2F)C3)CC1 | i | 74
Cc1ccc(C2CC(c3ccccc3O)=NC3(CCN(C)CC3)N2)cc1 (stereo unspecified) | i | i
O=C(Nc1cccc(-c2nc3ccccc3[nH]2)c1)c1ccc([N+](=O)[O-])cc1 | i | 84!
CCn1c(/C=C/c2ccccc2Cl)nc2ccccc2c1=O | i | i
CCc1nc2c(NC(=O)Cc3ccc(C)cc3)cccn2n1 | i | i
COc1cc(OC)c(NC(=O)N2CCn3cccc3C2C(C)C)cc1Cl (stereo unspecified) | i | i
Cc1cccc(Cn2cnc3c2c(=O)n(C2CC2)c(=O)n3-c2cccc(F)c2)c1 | i | i
COc1cccc(NC(=O)CSc2nnc(CNC(=O)c3c(F)cccc3Cl)o2)c1 | i | i
Cc1ccc(N=C2C(=O)Nc3ccccc32)c(C)c1 | i | i
CC(C(=O)Nc1cccc2c1C(=O)c1ccccc1-2)N1C(=O)C2C3C=CC(C3)C2C1=O (stereo unspecified) | i | 61
COc1ccc(NC(=O)c2cc3c(n2C)CCN(Cc2cccc(C)c2)C3)c(OC)c1 | i | 63
Cc1cccc(-c2nccc(C3CCCN(C(=O)c4ccco4)C3)n2)c1 (stereo unspecified) | i | i
CC(=O)Nc1ccc(-c2nc3ccc(NC(C)=O)cc3[nH]2)cc1 | 81 | i
Cc1ccc(-n2c(N3CCC(C(=O)NC4CC4)CC3)nc3ccsc3c2=O)cc1 | i | i
COc1ccc(Nc2cc(-n3nc(C)cc3-c3ccccc3)ncn2)cc1 | i | i
CS(=O)(=O)NCCc1c[nH]c2ccc(Cl)cc12 | nt | i
CC(=O)N1CCN(c2nc3c(s2)CC(C(=O)NCc2ccccn2)CC3)CC1 (stereo unspecified) | i | i
Cc1nn2c(NCc3ccccn3)c3c(nc2c1-c1ccccc1)CCCC3 | i | 63
COc1ccc(NCC(=O)N2c3ccccc3Sc3ccccc32)cc1 | i | 59.9
Cc1ccc(-n2ncc3c(=O)[nH]c(SCC(=O)O)nc32)cc1C | 72 | i
Cn1nc(-c2ccncc2)nc2c(=O)n(C)c(=O)nc1-2 | i | i
SMILES | Pf apPOL inh | mHTT-CaM PPI inh
CCC1CN2C=NC(N3CCN(C(=O)c4ccccc4)CC3)=CC2=N1 (stereo unspecified) | i | i
CC1CCN(S(=O)(=O)c2nn(C)cc2C(=O)NCc2ccc3c(c2)OCO3)CC1 | i | i
OCCOC1CCCc2oc(-c3ccccc3)c(C#CC3(O)CCCCC3)c21 (stereo unspecified) | i | i
NC(=O)Cc1nc(-c2ccccn2)n[nH]1 | i | 99.2
O=C(/C=C/c1ccco1)Nc1ccc(NC(=O)c2ccco2)cc1 | i | i
COc1cccc(C(NC(=O)c2ccccc2)c2ccc3cccnc3c2O)c1 (stereo unspecified) | i | 100
Cc1cccc(C2=NN(C(=O)CN3CCOCC3)C(c3ccc(Cl)cc3)C2)c1 (stereo unspecified) | i | 79
Clc1ccc(CSc2nnc(-c3ccco3)n2-c2ccccc2)cc1 | i | i
O=C(CSc1ccc2nnc(-c3ccccn3)n2n1)NCc1ccc2c(c1)OCO2 | i | i
Cc1ccc(C(=O)Nc2c3c(nn2-c2ccc(C)cc2C)CSC3)cc1 | i | i
O=C(c1ccc(N2CCc3ccccc32)c([N+](=O)[O-])c1)N1CCC2(CC1)OCCO2 | i | 77
Nc1ncc(C2=C(Cl)C(O)C(Cl)=C(Cl)C2O)s1 (stereo unspecified) | i | 100
Cc1ccc([N+](=O)[O-])c2c1NC(c1ccc(Br)cc1)C1CC=CC21 (stereo unspecified) | i | 97
CCS(=O)(=O)c1ccc(-c2nnc(NC(=O)C3CCCN(S(C)(=O)=O)C3)o2)cc1 (stereo unspecified) | i | i
CC(=O)Nc1cc(C(=O)NCc2ccccc2Br)c2ccc(C)nc2c1 | i | 55
Cc1ccc(N(C)S(=O)(=O)c2ccc3[nH]cc(C(=O)N4CCCCCC4)c(=O)c3c2)cc1C | i | 58
CC(=O)Nc1ccc2c(c1)OCCO2 | i | nt
CC1CCC2(CC1)N=C(c1ccccc1)C(=O)N2CC(=O)Nc1cccc(Cl)c1 (stereo unspecified) | i | 70.0
COc1cccc(C2CC(=O)Nc3cc(C)c(C)cc32)c1OC (stereo unspecified) | i | 100
CCC1(C)OC(=O)N(CCOC23CC4CC(CC(C4)C2)C3)C1(C)O (stereo unspecified) | i | i
